Paper PMC13494018

B1: design_615_ab801fab-270b-4f6a-b2b5-83c165df418c_137_dldesign_0_cycle1_af2pred (protein)
chain: MEKEKELLKKAKELYEAAKTMAEVAKNAVALGHRSGALAAIKGIEQAAKAIEELAKEAKDEEVKKKIKELAKEAKKLAEEMKKLAEKA
B2: design_615_ab801fab-270b-4f6a-b2b5-83c165df418c_209_dldesign_0_cycle1_af2pred (protein)
chain: SAQAQEAATRAAEALARHLARQVAEHGVSDADFEGNVDILVALGRQSAAAGEAAAAVLEEAKAADPERFGAAAERLKAAAAEAK
B3: design_615_ab801fab-270b-4f6a-b2b5-83c165df418c_650_dldesign_0_cycle1_af2pred (protein)
chain: SSEREVLEAEGREWGRLIAAADAVSPALAAEVARALAEKAVADPGFLYALNVAVATVAREGSPAAAAVARAALAEASKAVIAKL
B4: design_615_ab801fab-270b-4f6a-b2b5-83c165df418c_622_dldesign_0_cycle1_af2pred (protein)
chain: VTPEEAHQALASTVMRLAQQLGLSGGAISTGLRLASEAARAFAEDPEKMRKVVEEGAKKIEALEGEKGKVVGEELRRKAEEIVA
B5: design_614_ef6b398b-10cb-4a07-8087-96dafb4f9c83_1883_dldesign_0_cycle1_af2pred (protein)
chain: EEEKKKLEEIKKLLEKAMEEAIKLVAADPEVQKRLKELAEELKKAETAGEAIRVALRAASVAGQVNPEAARVILTAAEEGAKLAK
B6: design_614_ef6b398b-10cb-4a07-8087-96dafb4f9c83_1662_dldesign_0_cycle1_af2pred (protein)
chain: SEEAQKKLEEAKRLLELAKEKLATDPQQGLVYALEAQELAAEALKDPEFAEEAQEILEEASRVASQAAARAIAQAQA
B7: design_614_ef6b398b-10cb-4a07-8087-96dafb4f9c83_2192_dldesign_0_cycle1_af2pred (protein)
chain: AAAALQAATIALGSLRALAESARRSNAESAKKLAELAEDLAADAKANAAKAAADPAYAAQAKAVAEEAKRALEETKRIAEEKAEA
B8: design_614_ef6b398b-10cb-4a07-8087-96dafb4f9c83_1868_dldesign_0_cycle1_af2pred (protein)
chain: TAAIATATIVALTKTASRSSVEDAKKLVEVAVGIAASLSAADAKAAIDAGLKVAKELAEEKNTETASVVAKELEKGGAKVAAEKA
B9: design_615_ab801fab-270b-4f6a-b2b5-83c165df418c_671_dldesign_0_cycle1_af2pred (protein)
chain: SPDAVAARGYLAMLRAAVAELERAAEELARDPEKAAEARALVERARALLAEAEALLADPAQAAAAAAAARAALEEVLEFIRRARELAA
B10: design_614_ef6b398b-10cb-4a07-8087-96dafb4f9c83_1693_dldesign_0_cycle1_af2pred (protein)
chain: AEELREEAERLREESRRLREEGIKGNAEEARKALLEINRNAGRLARLAVEASQLDPEVAAVANEALAEALENARALDETRRKLAA
B11: design_615_ab801fab-270b-4f6a-b2b5-83c165df418c_67_dldesign_0_cycle1_af2pred (protein)
chain: AVKEEAQKVLAESLEYMEKYKDDKEVVAEFNKAANYASKAITGPEETGKEYLAKAKEYLEKGKALAKEKEA
B12: design_615_ab801fab-270b-4f6a-b2b5-83c165df418c_246_dldesign_0_cycle1_af2pred (protein)
chain: AEREEAALAEAEKALAEAKKLVEAALADPATAATTVGEATALLTAAIERASREVSPERALEVAQEAARIQADGIKALA
B13: design_615_ab801fab-270b-4f6a-b2b5-83c165df418c_597_dldesign_0_cycle1_af2pred (protein)
chain: AAAAEAITKATLAAIEKTAEKIVEAAEKATPEEAKKLAESVKKLAETGVGIATAASPELGKEAKEKAEKLKEKAKEAVKKVKE
B14: design_614_ef6b398b-10cb-4a07-8087-96dafb4f9c83_884_dldesign_0_cycle1_af2pred (protein)
chain: MAVSDTLATNLATAERLLQRGIELAKTDPQAGIAQLRAAEILAQGTAAAAAAAGDTATAARAQAVAERARQAIEEV
B15: design_615_ab801fab-270b-4f6a-b2b5-83c165df418c_110_dldesign_0_cycle1_af2pred (protein)
chain: SAELAKLNGEALELAKLGAEEGAEYAEKAMELVIEAARLAGDEEGAKYAEEMREEALKAAKESPKEAAQIVMTALSRVFSRIAA
B16: design_614_ef6b398b-10cb-4a07-8087-96dafb4f9c83_2152_dldesign_0_cycle1_af2pred (protein)
chain: GAAEEERRRHQEAVERAEAAVKELEALAKQLAADPHGAVFAQAMVDQARRALEEAKTGDLETAEEALRVITSNLEMAKAIL
B17: design_614_ef6b398b-10cb-4a07-8087-96dafb4f9c83_1043_dldesign_0_cycle1_af2pred (protein)
chain: AAAEAAAVSKKAAELAKKALEKAKRMSPEEAINLAFQVATQAIRLGADAEAAINAIKIASEKGPEAGLKYLAEALEK
B18: design_615_ab801fab-270b-4f6a-b2b5-83c165df418c_234_dldesign_0_cycle1_af2pred (protein)
chain: LEESARKAAELALDLAKYAAANPATAPQALASIAGLARNAIEAGAEAAKLMAEALKKGAEYVAKNGTAAQAEQVKAIRERAERGAREA
B19: design_615_ab801fab-270b-4f6a-b2b5-83c165df418c_555_dldesign_0_cycle1_af2pred (protein)
chain: AAAALAAAAAAARAAATAALAETLELAEEAQRLGDSETSLALSRQANRIAGLYIAGVRDPRLAPEAGKRAEELRREAERLYKEAL
B20: design_615_ab801fab-270b-4f6a-b2b5-83c165df418c_121_dldesign_0_cycle1_af2pred (protein)
chain: GKDEELAKEAKKIAEAAEGVAASALALAAQPGLLAAAAAFARKAAEELERLGKENSKELEKVAKKEAKRAKEAAERVEAALKAATA
B21: design_614_ef6b398b-10cb-4a07-8087-96dafb4f9c83_1163_dldesign_0_cycle1_af2pred (protein)
chain: EAAREAALALMNEALALLVEETGRDPRLAPALALMSKAVIEMAKDPEKGIELAEKAAEEAKKVDPEVGEKVKKLVEEAKKAVKA
B22: design_614_ef6b398b-10cb-4a07-8087-96dafb4f9c83_1557_dldesign_0_cycle1_af2pred (protein)
chain: SAAAAALAAANAEIDAHAARAVELAAGLPHAEEVRALITAGAAAAKSGTQLAEAFRLFSEAARLSNEATRAELRKAIAAANKAALA
B23: design_615_ab801fab-270b-4f6a-b2b5-83c165df418c_251_dldesign_0_cycle1_af2pred (protein)
chain: AAAAAEAAAVQARGGALLDELKERTSELSPEAVSRASLLLTRGLTYASQPATLAEGRRYVDEAEAIIRSA
B24: design_614_ef6b398b-10cb-4a07-8087-96dafb4f9c83_2028_dldesign_0_cycle1_af2pred (protein)
chain: NAAAAEMAAAAAAFAATAAAAVTLSPEAGRKAVSAAFTAALTAISALGATASDEQTVAAMNTVWSTYIAATTALQAKAA
B25: design_614_ef6b398b-10cb-4a07-8087-96dafb4f9c83_875_dldesign_0_cycle1_af2pred (protein)
chain: AAARARLAAALEVAKVAADLEANAKANPATAALASATATATIKHAAAIVAEVDPAAGAAVAAAATAAEAIAIITAALKAA
B26: design_615_ab801fab-270b-4f6a-b2b5-83c165df418c_0_dldesign_0_cycle1_af2pred (protein)
chain: AAAERLAQRLEAARLIAEAAGVPEEVARRVAELVADPATFPEAVALAKAVGGGAMLILAAARSGSLENARKMAEAAA
B27: design_614_ef6b398b-10cb-4a07-8087-96dafb4f9c83_1060_dldesign_0_cycle1_af2pred (protein)
chain: SAVEVLKRSIEAVARQALEAAERLIELDPELGERAREEVERLRAEALAAADADPAEGGALLVELLRLNAEIRRRAEELE
B28: design_615_ab801fab-270b-4f6a-b2b5-83c165df418c_662_dldesign_0_cycle1_af2pred (protein)
chain: AAAQAKALAAEAKAYIAKAKEAAAAGNLGEAAQLASKALLKAAQAANLDPAFAPVLDEAQATVEAIAAAQAAAA
B29: design_614_ef6b398b-10cb-4a07-8087-96dafb4f9c83_1491_dldesign_0_cycle1_af2pred (protein)
chain: EERLKEILKLIKEAKKALEESPQLAAQKLAEAAELASEFPEIAVAAVRAIAFAPNPERAKEALEEALKLAEEALKK
B30: design_614_ef6b398b-10cb-4a07-8087-96dafb4f9c83_2138_dldesign_0_cycle1_af2pred (protein)
chain: SEALRAEAARLANAALALLSRASVAFGNALSPTLATAVDAFLAADREGDAETRLAVARAALAAAEAAVAAAAAAA
B31: design_615_ab801fab-270b-4f6a-b2b5-83c165df418c_153_dldesign_0_cycle1_af2pred (protein)
chain: SAAGEIGAKAIEAMKKAYEYAKLYESGEDEKAKEKAKEAAEKLKELAKEAAKAGAAGARLAKVAKASAENALKIAKE
B32: design_614_ef6b398b-10cb-4a07-8087-96dafb4f9c83_1173_dldesign_0_cycle1_af2pred (protein)
chain: LLEEALALGAEAIAEGQEAIALAVALGPEFQPFALELSRLMARIAAAQIQLVRDPEAGAAALREEIEELRRAIQELLDSL
B33: design_614_ef6b398b-10cb-4a07-8087-96dafb4f9c83_1766_dldesign_0_cycle1_af2pred (protein)
chain: ARAELEAQLAKAKEAAAQAQAAAAQLAALGGTATAAAITAAAQRALAAAEADLSKAPEALTFLQALLQQAQHQVAQLT
B34: design_614_ef6b398b-10cb-4a07-8087-96dafb4f9c83_950_dldesign_0_cycle1_af2pred (protein)
chain: AAAAAERTLAGIETLLEILRAAAADPRVTPAQLRAVINAARTAVEELERLDPELGREARERVEAAAREAEAAV
B35: design_615_ab801fab-270b-4f6a-b2b5-83c165df418c_149_dldesign_0_cycle1_af2pred (protein)
chain: AAAALEAIRDEGAATLTALAGPQLGALFRVAVQAAISGKLELAEQLLDAVVAEAAAINPAAAEKAKELKALALAIARA
B36: design_615_ab801fab-270b-4f6a-b2b5-83c165df418c_702_dldesign_0_cycle1_af2pred (protein)
chain: GEELREKAEKEAKQTLELVEGALEYAKTASPEAAALMEKALEEVKKLIELGKKSDAEEYAKYVEKARKVAFNAIAQATALIAA
B37: design_614_ef6b398b-10cb-4a07-8087-96dafb4f9c83_1110_dldesign_0_cycle1_af2pred (protein)
chain: GEELAESAKKLMEVLKDVAKDAAARDPANAAKYLADAKKAEEEAKKALEESPEKGMQAAQDALAKFQKAAIAAAKA
B38: design_614_ef6b398b-10cb-4a07-8087-96dafb4f9c83_1258_dldesign_0_cycle1_af2pred (protein)
chain: AEQEKAAQLALNTAKAALKRAKAGSAEEARAAAETAKLAAEAAKVNSTDPAVIKEAEKVAEETKKVAEAK

Molecular target: CD276, Q5ZPR3
Sequence (Q5ZPR3 whole entry): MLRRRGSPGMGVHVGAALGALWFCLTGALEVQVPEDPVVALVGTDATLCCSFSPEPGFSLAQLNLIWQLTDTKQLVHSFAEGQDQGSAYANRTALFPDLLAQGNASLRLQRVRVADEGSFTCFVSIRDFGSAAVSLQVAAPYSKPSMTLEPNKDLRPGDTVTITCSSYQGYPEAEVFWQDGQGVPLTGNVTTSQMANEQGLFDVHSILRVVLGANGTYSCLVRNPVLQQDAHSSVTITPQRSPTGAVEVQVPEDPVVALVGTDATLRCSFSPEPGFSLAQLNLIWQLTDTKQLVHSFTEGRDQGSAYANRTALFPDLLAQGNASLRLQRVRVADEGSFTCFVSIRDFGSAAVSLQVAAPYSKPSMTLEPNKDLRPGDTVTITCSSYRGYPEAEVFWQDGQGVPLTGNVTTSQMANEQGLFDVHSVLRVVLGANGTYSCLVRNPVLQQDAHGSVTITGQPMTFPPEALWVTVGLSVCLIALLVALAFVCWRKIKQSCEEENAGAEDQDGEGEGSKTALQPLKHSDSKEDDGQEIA

Row | Binder | binding in a display sort
1 | B1 | not found (inactive)
2 | B2 | not found (inactive)
3 | B3 | not found (inactive)
4 | B4 | not found (inactive)
5 | B5 | not found (inactive)
6 | B6 | not found (inactive)
7 | B7 | not found (inactive)
8 | B8 | not found (inactive)
9 | B9 | not found (inactive)
10 | B10 | not found (inactive)
11 | B11 | not found (inactive)
12 | B12 | not found (inactive)
13 | B13 | not found (inactive)
14 | B14 | binds (active)
15 | B15 | not found (inactive)
16 | B16 | not found (inactive)
17 | B17 | not found (inactive)
18 | B18 | not found (inactive)
19 | B19 | not found (inactive)

Row | Binder | binding in a display sort
20 | B20 | not found (inactive)
21 | B21 | not found (inactive)
22 | B22 | not found (inactive)
23 | B23 | not found (inactive)
24 | B24 | not found (inactive)
25 | B25 | not found (inactive)
26 | B26 | not found (inactive)
27 | B27 | not found (inactive)
28 | B28 | not found (inactive)
29 | B29 | not found (inactive)
30 | B30 | not found (inactive)
31 | B31 | not found (inactive)
32 | B32 | not found (inactive)
33 | B33 | not found (inactive)
34 | B34 | not found (inactive)
35 | B35 | not found (inactive)
36 | B36 | not found (inactive)
37 | B37 | not found (inactive)
38 | B38 | not found (inactive)
